The values that follow come from PubChem BioAssay (Tox21).

Values joined by “and” are separate entries in the source; they are usually repeats but may differ in a detail not shown here. Identical values can stand only once. Records with an inconclusive call do not appear. Entries that show only a call come without a potency. Where a structure was tested more than once in an assay, its records may differ in their call. Active and inactive are the calls of the source. Calls come from the whole dose curve; as a rule, active = well fitted cell-killing curve with a large enough effect in the repeat runs; inconclusive = weak or mixed curves, or effect the other way; inactive = no such curve, though single readings can be large or run the other way.
Potency is the fitted concentration of half-maximal effect.

The assay is described as follows: qHTS assay to identify small molecule agonists of the vitamin D receptor (VDR) signaling pathway - cell viability counter screen (AID 743224). Note: nearly all actives have a fitted effect of over 50% in size. The note with it: VDR-bla HEK293T viability, CellTiter-Glo luminescence, 16 h; series mostly up to 62.6 µM. The source says:
U.S. Tox21 Program National Center for Advancing Translational Sciences [NCATS] NIH Chemical Genomics Center [NCGC] U.S. Environmental Protection Agency [EPA] National Institutes of Environmental Health Sciences [NIEHS] National Toxicology Program [NTP] U.S. Food and Drug Administration [FDA] Tox21 Assay Overview: The vitamin D receptor (VDR), a member of nuclear hormone receptor superfamily, plays a critical role in calcium homeostasis and bone metabolism. It is also involved in cell differentiation and growth, and thrombogenicity. […] The cytotoxicity of the Tox21 compound library against the VDR-bla cell line was tested in parallel by measuring the cell viability using CellTiter-Glo assay (Promega, Madison, WI) in the same wells.
Tox21 Assay Protocol Summary: VDR-bla cells were dispensed at 2,000 cells/6 uL/well into black wall/clear-bottom 1536-well plates using a Multidrop Combi (Thermo Fisher Scientific, Waltham, MA) dispenser. After the assay plates were incubated at a 37C and 5% CO2 for 4 h, 23 nL of compounds dissolved in DMSO, positive controls or DMSO only was transferred to the assay plate by a Pintool station (Kalypsys, San Diego, CA). The plates were incubated at 37C and 5% CO2 for 16 h. After 1 uL of LiveBLAzerTM B/G FRET substrate was added using a Bioraptr Flying Reagent Dispenser (FRD) workstation (Beckman Coulter, Indianapolis, IN, USA), the plates were incubated at room temperature for 2 h, and fluorescence intensity was measured by an Envision plate reader (PerkinElmer, Shelton, CT). For cell viability readout that measures cytotoxicity, 3 ul/well of CellTiter-Glo reagent was added into the assay plates using a FRD. After 30 min incubation at room temperature, the luminescence intensity in the plates was measured using a ViewLux (PerkinElmer) plate reader.
A general note: qHTS replaces the single test concentration by a dilution series.
As to `C=Cc1cccc(CCl)c1`, the Potency result was “inactive”.

Turning to `CCCCON=O`, the Potency result was “inactive”.

Take `Clc1c(Cl)c(Cl)c(Cl)c(Cl)c1Cl`: the activity change, negative = cytotoxicity is 2.99% [at 5.95 µM] (inactive). Take `[O]=[Cr][O][Cr]=[O]`: the Potency result is “inactive”. With `COc1ccc(Cc2nccc3cc(OC)c(OC)cc23)cc1OC`, the Potency entry is “inactive”. Take `CCCC[N+]1(C)CCCC1` (tested in a mixture with another compound): the Potency entry is “inactive”. The same measure, in the same setting: with `O=NN(CCO)CCO` the entry was “inactive”. In the case of `Cc1nn(-c2cc(NS(C)(=O)=O)c(Cl)cc2Cl)c(=O)n1C(F)F`, the Potency entry is “inactive”.

Consider `CNC(=O)Oc1cc(C)cc(C(C)C)c1`, for which the Potency entry was “inactive”.

`NC1CCC(CC2CCC(N)CC2)CC1` (stereo not given): the Potency entry was “inactive”.

On to `Cc1ccc(C)c2ccccc12`, for which the Potency entry was “inactive”. Regarding `N#CSCc1ccccc1`, the Potency entry is “inactive”. Turning to `CC1(C)C(C=C(Cl)Cl)C1C(=O)OC(C#N)c1ccc(F)c(Oc2ccccc2)c1` (stereo not given), the Potency entry was “inactive”. Take `CCOP(=O)(Sc1ccccc1)Sc1ccccc1`: the Potency entry is “inactive”.

In the case of `C[C@@H]1CC2=CC(=O)CC[C@@H]2[C@H]2CC[C@@]3(C)[C@@H](CC[C@]3(C)O)[C@@H]21`, the Potency result was “inactive”. As to `C#CCC1=C(C)C(OC(=O)C2C(C=C(C)C)C2(C)C)CC1=O` (stereo not given), the Potency result is “inactive”. `CCCCC(CC)COC(=O)c1ccccc1C(=O)OCC(CC)CCCC` (stereo not given): the Potency entry was “inactive”. As for `ClC(Cl)C(Cl)(Cl)Cl`, the Potency entry is “inactive”. For `CCOC(=O)Cc1ccccc1`, the Potency entry was “inactive”.

With `[Cl-].[Cl-].[Sn+2]`, the Potency result was “inactive”. `CCOP(=O)(OCC)Oc1nc(Cl)c(Cl)cc1Cl`: the Potency is 4.34 µM (active). For the compound `ClC1(Cl)C2(Cl)C3(Cl)C4(Cl)C(Cl)(Cl)C5(Cl)C3(Cl)C1(Cl)C5(Cl)C24Cl` (stereo not given), the Potency result is “inactive”. For `[Cl-].[Cl-].[Cl-].[Yb+3]`, the Potency entry was “inactive”. On to `COc1c2c(cc3c1OCO3)CCN(C)C2`, for which the Potency result is “inactive”. On the same count and under the same terms, with `Oc1cc(Cl)cc(Cl)c1` the entry was “inactive”; with `CN(C)c1ccc(N)cc1`, 42.6 µM (active).

`CCOP(=S)(OCC)SC(CCl)N1C(=O)c2ccccc2C1=O` (stereo not given): the Potency entry was “inactive”.

As to `O=[N+]([O-])c1cccc2cccc([N+](=O)[O-])c12`, the Potency entry was “inactive”. As for `C=CCBr`, the Potency entry is “inactive”.

For `N#Cc1ccc(N(CC(N)=O)CC(F)(F)F)cc1C(F)(F)F`, the Potency entry is “inactive”.

As for `O=S(=O)(NS(=O)(=O)C(F)(F)F)C(F)(F)F`, the Potency entry is “inactive”. Consider `CC(C)c1c(CN(C)C(C)Cc2ccccc2)n(C)n(-c2ccccc2)c1=O` (stereo not given), for which the Potency entry is “inactive”. On to `c1ccc2c(c1)cc1ccc3cccc4ccc2c1c34`, for which the Potency entry is “inactive”.

As to `Nc1cc(Cl)ccc1Cl`, the Potency result is “inactive”. On to `CCOP(=O)(OCC)Oc1cc(C)nc(C(C)C)n1`, for which the Potency result was “inactive”. Still for that read-out and setting: the entry for `Nc1nc(N)c(N)c(N)n1` is “inactive”; for `CCCCCCCCCCCCCCn1cc[n+](C)c1` it is 8.72 µM (active) and 24.3 µM (active) and inactive. Consider `O=C1C[C@@H]2OCC=C3CN4CC[C@]56c7ccccc7N1[C@H]5[C@H]2[C@H]3C[C@H]46`, for which the Potency entry is “inactive”. Take `CN(C)C(=S)SSC(=S)N(C)C`: the Potency was 85.9 nM (active) and 27.5 nM (active) and 188 nM (active). With `C=C(C)C(=O)[O][Sn]([CH2]CCC)([CH2]CCC)[CH2]CCC`, the Potency is 0.49 µM (active).
